# Results reported in ChEMBL document CHEMBL1961873, “Compounds: GSK PKIS; Assays: Nanosyn kinase panel” (2012).
# Legend:
# [1] = biological target: Sphingosine kinase 1 (Homo sapiens) (UniProt Q9NYA1); details: at 1 µM;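 note: mean SPHK1 inhibition value reported from the GSK PKIS kinase panel screen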
# [2] = biological target: T1, Sphingosine kinase 2 (Homo sapiens) (UniProt Q9NRA0); details: at 0.1 µM
# T1 sequence (whole entry): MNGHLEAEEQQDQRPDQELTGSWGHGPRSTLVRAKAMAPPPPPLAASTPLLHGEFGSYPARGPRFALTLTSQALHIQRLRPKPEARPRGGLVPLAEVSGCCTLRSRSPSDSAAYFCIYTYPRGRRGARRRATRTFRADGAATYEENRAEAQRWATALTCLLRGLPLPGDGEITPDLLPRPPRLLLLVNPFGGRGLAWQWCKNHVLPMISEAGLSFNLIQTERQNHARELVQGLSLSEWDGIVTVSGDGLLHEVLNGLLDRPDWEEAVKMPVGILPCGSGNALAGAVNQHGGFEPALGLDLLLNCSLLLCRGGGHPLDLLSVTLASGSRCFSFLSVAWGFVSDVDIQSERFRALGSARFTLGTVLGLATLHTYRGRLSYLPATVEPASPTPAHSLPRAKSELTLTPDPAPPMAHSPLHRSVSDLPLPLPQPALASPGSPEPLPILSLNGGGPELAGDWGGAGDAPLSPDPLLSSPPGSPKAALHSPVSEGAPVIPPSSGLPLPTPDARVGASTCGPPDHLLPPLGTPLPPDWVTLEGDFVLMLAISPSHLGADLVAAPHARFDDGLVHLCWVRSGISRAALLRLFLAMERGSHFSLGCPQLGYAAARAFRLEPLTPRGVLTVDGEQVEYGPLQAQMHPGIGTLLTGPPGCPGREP
# [3] = biological target: T1, Sphingosine kinase 2 (Homo sapiens); details: at 1 µM
# [4] = biological target: Casein kinase II subunit alpha (Homo sapiens) (UniProt P68400); details: at 0.1 µM
# Chain of Casein kinase II subunit alpha (Homo sapiens) (P68400 whole entry, looked up): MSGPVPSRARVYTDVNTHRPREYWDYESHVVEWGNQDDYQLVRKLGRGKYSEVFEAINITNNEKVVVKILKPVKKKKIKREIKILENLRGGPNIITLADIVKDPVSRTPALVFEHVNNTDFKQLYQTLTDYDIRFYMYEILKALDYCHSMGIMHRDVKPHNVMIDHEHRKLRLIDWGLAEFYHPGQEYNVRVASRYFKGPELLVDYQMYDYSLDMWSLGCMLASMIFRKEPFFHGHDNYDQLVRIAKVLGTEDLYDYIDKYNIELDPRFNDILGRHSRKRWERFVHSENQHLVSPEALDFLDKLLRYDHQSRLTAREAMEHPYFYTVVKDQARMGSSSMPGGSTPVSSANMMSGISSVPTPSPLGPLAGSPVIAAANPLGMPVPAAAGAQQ
# [5] = biological target: Casein kinase II subunit alpha (Homo sapiens) (UniProt P68400); details: at 1 µM
# [6] = biological target: T2, Inhibitor of nuclear factor kappa-B kinase subunit alpha (Homo sapiens) (UniProt O15111); details: at 0.1 µM
# T2 sequence (whole entry): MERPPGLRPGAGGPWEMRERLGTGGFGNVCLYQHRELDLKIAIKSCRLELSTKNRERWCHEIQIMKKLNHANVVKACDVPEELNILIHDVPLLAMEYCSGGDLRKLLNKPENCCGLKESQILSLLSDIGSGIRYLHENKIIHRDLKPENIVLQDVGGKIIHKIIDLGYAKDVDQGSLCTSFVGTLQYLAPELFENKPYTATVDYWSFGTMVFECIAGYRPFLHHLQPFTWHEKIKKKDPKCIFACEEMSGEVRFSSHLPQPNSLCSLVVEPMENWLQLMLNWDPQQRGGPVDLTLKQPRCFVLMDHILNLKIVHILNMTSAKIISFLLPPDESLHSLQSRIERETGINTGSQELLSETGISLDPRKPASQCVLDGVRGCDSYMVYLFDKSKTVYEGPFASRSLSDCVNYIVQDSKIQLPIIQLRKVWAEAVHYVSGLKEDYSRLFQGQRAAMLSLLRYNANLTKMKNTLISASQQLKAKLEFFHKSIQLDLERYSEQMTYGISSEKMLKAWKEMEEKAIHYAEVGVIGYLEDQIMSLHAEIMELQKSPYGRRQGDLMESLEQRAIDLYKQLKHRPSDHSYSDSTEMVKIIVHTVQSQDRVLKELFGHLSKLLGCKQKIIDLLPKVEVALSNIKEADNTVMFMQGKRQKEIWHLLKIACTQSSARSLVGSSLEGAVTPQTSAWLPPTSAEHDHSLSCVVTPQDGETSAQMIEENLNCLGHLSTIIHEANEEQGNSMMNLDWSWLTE
# [7] = biological target: T2, Inhibitor of nuclear factor kappa-B kinase subunit alpha (Homo sapiens); details: at 1 µM
# [8] = biological target: T3, Inhibitor of nuclear factor kappa-B kinase subunit beta (Homo sapiens) (UniProt O14920); details: at 0.1 µM
# T3 sequence (whole entry): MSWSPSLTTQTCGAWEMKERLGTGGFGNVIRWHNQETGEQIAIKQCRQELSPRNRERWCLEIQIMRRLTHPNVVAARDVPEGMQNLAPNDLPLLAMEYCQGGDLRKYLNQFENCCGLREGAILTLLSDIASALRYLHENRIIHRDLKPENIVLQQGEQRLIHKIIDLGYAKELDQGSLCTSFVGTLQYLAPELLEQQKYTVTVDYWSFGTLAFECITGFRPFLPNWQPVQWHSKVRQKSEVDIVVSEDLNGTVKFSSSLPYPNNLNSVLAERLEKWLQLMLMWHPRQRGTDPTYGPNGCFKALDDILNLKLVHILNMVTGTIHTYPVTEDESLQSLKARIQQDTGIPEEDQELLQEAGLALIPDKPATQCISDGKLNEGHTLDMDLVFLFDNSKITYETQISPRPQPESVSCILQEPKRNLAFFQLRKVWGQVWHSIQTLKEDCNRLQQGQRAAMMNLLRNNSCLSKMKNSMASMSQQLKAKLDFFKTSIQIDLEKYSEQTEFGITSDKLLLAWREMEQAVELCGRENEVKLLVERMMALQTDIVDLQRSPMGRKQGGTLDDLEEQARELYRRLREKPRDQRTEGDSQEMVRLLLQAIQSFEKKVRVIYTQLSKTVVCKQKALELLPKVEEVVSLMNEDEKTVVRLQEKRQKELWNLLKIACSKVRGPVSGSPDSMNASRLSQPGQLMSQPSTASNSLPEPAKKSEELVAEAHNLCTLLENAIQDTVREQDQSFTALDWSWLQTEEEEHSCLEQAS
# [9] = biological target: T3, Inhibitor of nuclear factor kappa-B kinase subunit beta (Homo sapiens); details: at 1 µM
# [10] = biological target: T4, Inhibitor of nuclear factor kappa-B kinase subunit epsilon (Homo sapiens) (UniProt Q14164); details: at 0.1 µM
# T4 sequence (whole entry): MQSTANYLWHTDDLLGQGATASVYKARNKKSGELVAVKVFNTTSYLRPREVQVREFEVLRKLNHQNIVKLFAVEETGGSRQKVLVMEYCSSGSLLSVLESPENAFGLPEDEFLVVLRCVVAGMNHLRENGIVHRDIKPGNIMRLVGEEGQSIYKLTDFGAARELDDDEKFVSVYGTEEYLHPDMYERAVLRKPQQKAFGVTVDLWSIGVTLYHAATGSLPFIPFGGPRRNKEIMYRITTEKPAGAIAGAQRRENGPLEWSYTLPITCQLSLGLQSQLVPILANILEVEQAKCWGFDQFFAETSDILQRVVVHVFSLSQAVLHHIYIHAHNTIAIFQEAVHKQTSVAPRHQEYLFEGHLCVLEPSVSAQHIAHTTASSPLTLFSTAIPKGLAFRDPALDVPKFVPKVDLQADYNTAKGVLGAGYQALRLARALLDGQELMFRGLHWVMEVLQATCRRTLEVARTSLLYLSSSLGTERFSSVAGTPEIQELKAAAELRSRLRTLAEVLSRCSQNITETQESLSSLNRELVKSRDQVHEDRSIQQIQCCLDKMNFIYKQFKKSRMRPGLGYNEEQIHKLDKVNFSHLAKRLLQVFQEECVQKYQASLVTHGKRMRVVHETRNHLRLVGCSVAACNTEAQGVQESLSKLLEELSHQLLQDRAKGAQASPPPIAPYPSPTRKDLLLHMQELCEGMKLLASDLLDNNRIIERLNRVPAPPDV
# [11] = biological target: T4, Inhibitor of nuclear factor kappa-B kinase subunit epsilon (Homo sapiens); details: at 1 µM
# [12] = biological target: T5, Serine/threonine-protein kinase Nek1 (Homo sapiens) (UniProt Q96PY6); details: at 0.1 µM
# T5 sequence (whole entry): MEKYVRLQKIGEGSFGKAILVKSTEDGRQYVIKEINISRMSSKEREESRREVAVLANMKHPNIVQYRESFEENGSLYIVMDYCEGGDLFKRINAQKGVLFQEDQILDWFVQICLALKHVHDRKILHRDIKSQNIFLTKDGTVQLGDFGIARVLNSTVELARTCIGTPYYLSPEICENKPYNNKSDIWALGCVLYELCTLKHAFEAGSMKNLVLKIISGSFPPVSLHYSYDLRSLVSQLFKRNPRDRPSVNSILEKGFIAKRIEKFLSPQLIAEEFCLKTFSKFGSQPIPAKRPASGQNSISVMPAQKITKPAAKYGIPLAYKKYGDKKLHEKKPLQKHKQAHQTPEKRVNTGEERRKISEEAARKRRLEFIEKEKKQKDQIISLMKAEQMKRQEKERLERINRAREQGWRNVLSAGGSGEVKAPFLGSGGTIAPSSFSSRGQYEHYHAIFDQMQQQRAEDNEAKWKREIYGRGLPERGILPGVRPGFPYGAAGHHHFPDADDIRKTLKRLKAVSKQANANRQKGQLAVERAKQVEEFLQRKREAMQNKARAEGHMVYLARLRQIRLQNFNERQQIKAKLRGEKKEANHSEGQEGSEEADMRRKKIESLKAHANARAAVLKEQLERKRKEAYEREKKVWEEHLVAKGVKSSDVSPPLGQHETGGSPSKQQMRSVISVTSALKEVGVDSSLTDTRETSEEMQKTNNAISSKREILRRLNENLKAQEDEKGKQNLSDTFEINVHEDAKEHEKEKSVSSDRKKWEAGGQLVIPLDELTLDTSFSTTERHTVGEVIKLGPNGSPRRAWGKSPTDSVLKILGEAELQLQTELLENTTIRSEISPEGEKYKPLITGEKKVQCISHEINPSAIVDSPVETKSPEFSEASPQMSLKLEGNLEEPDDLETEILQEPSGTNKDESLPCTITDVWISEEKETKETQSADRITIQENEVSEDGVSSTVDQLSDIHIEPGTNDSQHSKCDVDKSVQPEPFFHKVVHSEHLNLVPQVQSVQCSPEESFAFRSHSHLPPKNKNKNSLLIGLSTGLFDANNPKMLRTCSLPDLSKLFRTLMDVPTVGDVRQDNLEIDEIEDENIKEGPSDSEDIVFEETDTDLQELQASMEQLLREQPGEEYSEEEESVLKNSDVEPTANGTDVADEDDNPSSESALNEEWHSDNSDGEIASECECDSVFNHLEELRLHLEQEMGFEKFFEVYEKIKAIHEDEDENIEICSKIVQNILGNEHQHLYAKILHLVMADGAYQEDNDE
# [13] = biological target: T5, Serine/threonine-protein kinase Nek1 (Homo sapiens); details: at 1 µM
# [14] = biological target: T6, Serine/threonine-protein kinase Nek2 (Homo sapiens) (UniProt P51955); details: at 0.1 µM
# T6 sequence (whole entry): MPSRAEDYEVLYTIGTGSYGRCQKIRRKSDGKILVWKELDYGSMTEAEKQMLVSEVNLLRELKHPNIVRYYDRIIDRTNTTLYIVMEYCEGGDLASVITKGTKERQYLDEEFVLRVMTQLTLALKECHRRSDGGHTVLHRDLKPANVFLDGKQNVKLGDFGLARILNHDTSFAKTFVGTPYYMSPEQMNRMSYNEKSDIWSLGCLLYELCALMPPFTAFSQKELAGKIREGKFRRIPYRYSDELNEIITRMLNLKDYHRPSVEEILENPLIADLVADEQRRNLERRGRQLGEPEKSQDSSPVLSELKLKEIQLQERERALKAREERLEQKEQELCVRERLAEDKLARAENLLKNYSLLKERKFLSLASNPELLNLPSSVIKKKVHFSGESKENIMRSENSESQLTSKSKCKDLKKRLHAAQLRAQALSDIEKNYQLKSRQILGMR
# [15] = biological target: T6, Serine/threonine-protein kinase Nek2 (Homo sapiens); details: at 1 µM
# [16] = biological target: Serine/threonine-protein kinase Nek6 (Homo sapiens) (UniProt Q9HC98); details: at 0.1 µM
# Chain of Serine/threonine-protein kinase Nek6 (Homo sapiens) (Q9HC98 whole entry): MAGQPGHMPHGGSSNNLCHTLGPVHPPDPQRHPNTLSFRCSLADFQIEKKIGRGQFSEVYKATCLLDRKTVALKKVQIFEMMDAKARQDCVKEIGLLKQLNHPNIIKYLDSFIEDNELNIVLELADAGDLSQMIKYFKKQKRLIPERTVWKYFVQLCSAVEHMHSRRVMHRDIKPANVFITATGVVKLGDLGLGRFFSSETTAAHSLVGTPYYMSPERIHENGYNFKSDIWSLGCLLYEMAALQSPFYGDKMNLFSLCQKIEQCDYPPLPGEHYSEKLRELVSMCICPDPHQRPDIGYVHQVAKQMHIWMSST
# [17] = biological target: Serine/threonine-protein kinase Nek6 (Homo sapiens) (UniProt Q9HC98); details: at 1 µM
# [18] = biological target: Serine/threonine-protein kinase Nek7 (Homo sapiens) (UniProt Q8TDX7); details: at 0.1 µM
# Chain of Serine/threonine-protein kinase Nek7 (Homo sapiens) (Q8TDX7 whole entry, looked up): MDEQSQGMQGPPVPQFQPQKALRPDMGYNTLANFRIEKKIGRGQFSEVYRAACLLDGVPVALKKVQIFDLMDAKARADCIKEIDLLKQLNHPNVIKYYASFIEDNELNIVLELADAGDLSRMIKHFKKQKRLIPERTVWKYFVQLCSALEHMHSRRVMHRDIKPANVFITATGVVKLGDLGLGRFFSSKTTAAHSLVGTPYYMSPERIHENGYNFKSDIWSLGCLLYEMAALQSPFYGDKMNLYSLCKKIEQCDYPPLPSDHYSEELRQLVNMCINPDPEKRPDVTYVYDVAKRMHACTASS
# [19] = biological target: Serine/threonine-protein kinase Nek7 (Homo sapiens) (UniProt Q8TDX7); details: at 1 µM
# [20] = biological target: T7, Serine/threonine-protein kinase Nek9 (Homo sapiens) (UniProt Q8TD19); details: at 0.1 µM;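 note: reported value is the mean percent inhibition of NEK9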
# T7 sequence (whole entry): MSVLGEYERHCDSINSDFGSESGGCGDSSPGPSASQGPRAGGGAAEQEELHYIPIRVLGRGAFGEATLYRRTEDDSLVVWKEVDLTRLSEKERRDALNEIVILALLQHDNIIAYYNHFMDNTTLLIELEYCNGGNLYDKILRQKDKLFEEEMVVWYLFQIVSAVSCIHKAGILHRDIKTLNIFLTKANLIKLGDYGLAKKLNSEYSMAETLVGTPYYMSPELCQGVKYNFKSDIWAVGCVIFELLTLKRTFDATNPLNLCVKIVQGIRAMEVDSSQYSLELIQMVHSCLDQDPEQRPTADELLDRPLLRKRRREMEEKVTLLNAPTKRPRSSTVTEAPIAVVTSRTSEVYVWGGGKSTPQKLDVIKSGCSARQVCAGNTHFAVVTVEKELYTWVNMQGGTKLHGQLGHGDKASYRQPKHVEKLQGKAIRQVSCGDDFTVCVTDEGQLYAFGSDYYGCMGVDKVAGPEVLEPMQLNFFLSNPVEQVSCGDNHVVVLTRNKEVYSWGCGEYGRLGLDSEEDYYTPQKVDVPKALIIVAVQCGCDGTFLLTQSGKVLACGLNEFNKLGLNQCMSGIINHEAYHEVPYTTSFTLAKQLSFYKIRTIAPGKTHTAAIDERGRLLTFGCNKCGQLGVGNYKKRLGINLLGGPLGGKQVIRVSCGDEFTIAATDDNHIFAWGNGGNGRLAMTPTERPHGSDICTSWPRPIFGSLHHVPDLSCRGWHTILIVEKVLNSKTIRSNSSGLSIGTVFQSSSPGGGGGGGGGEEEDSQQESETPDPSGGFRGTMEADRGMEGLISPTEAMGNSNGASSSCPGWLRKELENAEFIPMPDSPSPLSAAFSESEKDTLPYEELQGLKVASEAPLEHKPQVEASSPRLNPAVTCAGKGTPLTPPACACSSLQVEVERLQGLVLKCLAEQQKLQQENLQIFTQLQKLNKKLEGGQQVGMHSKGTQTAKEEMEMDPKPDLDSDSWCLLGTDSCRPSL
# Chain of Sphingosine kinase 1 (Homo sapiens) (Q9NYA1 whole entry): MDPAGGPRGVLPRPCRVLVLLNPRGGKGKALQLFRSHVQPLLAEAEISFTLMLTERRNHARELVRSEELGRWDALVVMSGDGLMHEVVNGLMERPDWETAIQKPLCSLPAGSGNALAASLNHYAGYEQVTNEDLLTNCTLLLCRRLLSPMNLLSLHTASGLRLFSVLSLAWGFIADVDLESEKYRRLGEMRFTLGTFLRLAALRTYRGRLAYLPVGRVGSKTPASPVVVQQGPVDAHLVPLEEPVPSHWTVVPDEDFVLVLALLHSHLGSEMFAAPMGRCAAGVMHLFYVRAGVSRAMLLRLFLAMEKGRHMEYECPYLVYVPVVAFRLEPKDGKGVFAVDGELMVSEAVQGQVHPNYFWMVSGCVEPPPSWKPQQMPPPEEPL
Compound,inhibition [1],inhibition [2],inhibition [3],inhibition [4],inhibition [5],inhibition [6],inhibition [7],inhibition [8],inhibition [9],inhibition [10],inhibition [11],inhibition [12],inhibition [13],inhibition [14],inhibition [15],inhibition [16],inhibition [17],inhibition [18],inhibition [19],inhibition [20]
CCn1c(-c2nonc2N)nc2c(C#CC(C)(C)O)nc(CN3CCCC3)cc21,0.08%,2.01%,1.13%,-0.41%,0.78%,-1.06%,0.78%,-1.14%,-3.01%,5.75%,30%,0.5%,2.97%,-0.01%,1.09%,1.01%,-0.68%,2.37%,0.41%,-0.93%
CC(=O)Nc1cccc(C#Cc2cncnc2Nc2ccc(OCc3cccc(F)c3)c(Cl)c2)n1,0.51%,1.73%,-0.13%,2.14%,9.24%,2.26%,-1.99%,-3.08%,2.94%,2.95%,1.53%,-2.25%,1.58%,-2.96%,-1.9%,1.43%,4.26%,-4.17%,-3.8%,0.45%
